# Experimental data from PubChem BioAssay (NCI).
# Compounds without any hit were thinned out: in the full panel of roughly 79,000, 15% have a hit. A number with no mark means an inactive call. Active and inactive are the calls of the source. No stated cut-off is given here; in the data, active means growth inhibition above about 70%; inactive means the rest.
# Assay: NCI Yeast Anticancer Drug Screen. Data for the bub3 strain (AID 167)
# Conditions: S. cerevisiae bub3 mutant strain, at 50.0 µM (retest, dose inferred, filed as 5.0), hits give high values
# In short: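 Growth of a checkpoint-deficient yeast mutant is measured after compound exposure. Values represent inhibition relative to vehicle.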
row,SMILES,growth inhibition
1,CCC/C(Cl)=N\OC(=O)Nc1cccc(C(F)(F)F)c1,98% (active)
2,[O-][n+]1c2ccc(O)cc2nc2ccc(Cl)cc21,11%
3,Clc1ccccc1C1OC1c1ccccc1Cl (stereo not drawn),98% (active)
4,c1ccc2c(c1)c1ncccc1c1nccnc21,-60%
5,CC(=O)Nc1ccc2c(c1)C(=Nc1ccc(C(=O)O)cc1)c1ccccc1-2,23%
6,COc1ccc(OC)c2cc3ccccc3cc12,64%
7,COc1cc(C2c3cc4c(cc3OC(NNc3ccccc3)C2C)OCO4)cc(OC)c1OC (stereo not drawn),94% (active)
8,O=C1c2cc([N+](=O)[O-])ccc2-c2cccc(F)c21,8%
9,CCCCCCCCCCCC(=O)N(C)C,97% (active)
10,CCCCCCCCCCCC1=C(O)C(=O)C=C(O)C1=O,89% (active)
11,Cc1ccc(CSC(N)=Nc2ccccc2)cc1C,22%
12,CCCCCCCCCCC1CCC(=O)O1 (stereo not drawn),9%
13,O=[N+]([O-])c1cc(CCl)ccc1CCl,97% (active)
14,Nc1ccc2c(c1)C(=O)c1cccc(N)c1C2=O,89% (active)
15,CCCCCCCCCCNC(=O)OCC,4%
16,CC1=C(C)Cc2c(O)ccc(O)c2C1,99% (active)
17,COc1ccc2c(c1)C(=O)c1ccccc1C2,85% (active)
18,CCC(=O)OCCn1c2nc(=O)[nH]c(=O)c-2nc2cc(C)c(C)cc21,10%
19,O=C(OCCN1CCCCCC1)C(c1ccsc1)C1CCCCC1 (stereo not drawn),88% (active)
20,Oc1c(Br)cc(Br)cc1C1CCCCC1,98% (active)

row,SMILES,growth inhibition
1,CC1(C)[C@@H]2CC[C@]1(C)[C@H](OC(=O)CSC#N)C2,99% (active)
2,S=C(N/N=C(/c1ccccc1)c1ccccn1)N1CCCCCC1,97% (active)
3,Cc1ccc2[nH]c3c(C)c4cc[n+](C)cc4c(C)c3c2c1,81% (active)
4,CNC(=O)OCc1c(COC(=O)NC)c(-c2ccc(-c3ccccc3)cc2)n(C)c1C,23%
5,COc1ccccc1/C=C1\Sc2scc(-c3cccc([N+](=O)[O-])c3)[n+]2C1=O,95% (active)
6,O=[N+]([O-])c1ccc2c(c1)C(N1CCN(CCO)CC1)Cc1ccc(F)cc1S2 (stereo not drawn),79% (active)
7,Cc1ccc(CCC2=CCCc3c2ccc2ccccc32)cc1,84% (active)
8,O=[N+]([O-])c1cccc2nccc(NCCCO)c12,-43%
9,Cc1ccc(-n2cc(-c3ccc(Cl)cc3)c(C#N)c2N)cc1,64%
10,Cc1ccc(S/N=C\c2ccccc2O)cc1,47%
11,O=C(O)C1OC1(c1cccc(Cl)c1)c1ccccc1Cl (stereo not drawn),95% (active)
12,NC(=S)N/N=C\c1nccc2ccccc12,97% (active)
13,Clc1cccc(C(Nc2nncs2)Nc2nncs2)c1Cl,14%
14,O=C(OCC=C1CCCC1)c1cc([N+](=O)[O-])cc([N+](=O)[O-])c1,70% (active)
15,O=C(Nc1ccccc1)C(=O)C(C(=O)c1ccccc1)C(c1ccccc1)c1ccccc1 (stereo not drawn),33%
16,N#CN1C2CCC1CC(=O)C2,12%
17,COc1ccccc1C(=O)OCC1CCCN2CCCCC12 (stereo not drawn),91% (active)
18,CCNc1nnc(CSc2nc(-c3ccccc3)c(-c3ccccc3)[nH]2)s1,97% (active)
19,O=C1c2ccccc2-c2n[nH]c3cccc1c23,89% (active)

# Same assay, conditions: S. cerevisiae bub3 mutant strain, at 50.0 µM, hits give high values
row,SMILES,growth inhibition
1,CCC/C(Cl)=N\OC(=O)Nc1cccc(C(F)(F)F)c1,87.7% (active)
2,[O-][n+]1c2ccc(O)cc2nc2ccc(Cl)cc21,78.8% (active)
3,Clc1ccccc1C1OC1c1ccccc1Cl (stereo not drawn),41.6%
4,c1ccc2c(c1)c1ncccc1c1nccnc21,-0.35%
5,CC(=O)Nc1ccc2c(c1)C(=Nc1ccc(C(=O)O)cc1)c1ccccc1-2,91.6% (active)
6,COc1ccc(OC)c2cc3ccccc3cc12,89.7% (active)
7,COc1cc(C2c3cc4c(cc3OC(NNc3ccccc3)C2C)OCO4)cc(OC)c1OC (stereo not drawn),88.2% (active)
8,O=C1c2cc([N+](=O)[O-])ccc2-c2cccc(F)c21,33.1%
9,CCCCCCCCCCCC(=O)N(C)C,92% (active)
10,CCCCCCCCCCCC1=C(O)C(=O)C=C(O)C1=O,57%
11,Cc1ccc(CSC(N)=Nc2ccccc2)cc1C,80% (active)
12,CCCCCCCCCCC1CCC(=O)O1 (stereo not drawn),91.3% (active)
13,O=[N+]([O-])c1cc(CCl)ccc1CCl,99.4% (active)
14,Nc1ccc2c(c1)C(=O)c1cccc(N)c1C2=O,57.1%
15,CCCCCCCCCCNC(=O)OCC,95.3% (active)
16,CC1=C(C)Cc2c(O)ccc(O)c2C1,83% (active)
17,COc1ccc2c(c1)C(=O)c1ccccc1C2,75% (active)
18,CCC(=O)OCCn1c2nc(=O)[nH]c(=O)c-2nc2cc(C)c(C)cc21,3.15%
19,O=C(OCCN1CCCCCC1)C(c1ccsc1)C1CCCCC1 (stereo not drawn),83% (active)
20,Oc1c(Br)cc(Br)cc1C1CCCCC1,89.8% (active)

row,SMILES,growth inhibition
1,CC1(C)[C@@H]2CC[C@]1(C)[C@H](OC(=O)CSC#N)C2,99% (active)
2,S=C(N/N=C(/c1ccccc1)c1ccccn1)N1CCCCCC1,87.8% (active)
3,Cc1ccc2[nH]c3c(C)c4cc[n+](C)cc4c(C)c3c2c1,65.6%
4,CNC(=O)OCc1c(COC(=O)NC)c(-c2ccc(-c3ccccc3)cc2)n(C)c1C,-13.5%
5,COc1ccccc1/C=C1\Sc2scc(-c3cccc([N+](=O)[O-])c3)[n+]2C1=O,83.8% (active)
6,O=[N+]([O-])c1ccc2c(c1)C(N1CCN(CCO)CC1)Cc1ccc(F)cc1S2 (stereo not drawn),-1.1%
7,Cc1ccc(CCC2=CCCc3c2ccc2ccccc32)cc1,33.8%
8,O=[N+]([O-])c1cccc2nccc(NCCCO)c12,10.1%
9,Cc1ccc(-n2cc(-c3ccc(Cl)cc3)c(C#N)c2N)cc1,61.6%
10,Cc1ccc(S/N=C\c2ccccc2O)cc1,76.5% (active)
11,O=C(O)C1OC1(c1cccc(Cl)c1)c1ccccc1Cl (stereo not drawn),89.9% (active)
12,NC(=S)N/N=C\c1nccc2ccccc12,99.2% (active)
13,Clc1cccc(C(Nc2nncs2)Nc2nncs2)c1Cl,-20.6%
14,O=C(OCC=C1CCCC1)c1cc([N+](=O)[O-])cc([N+](=O)[O-])c1,5.55%
15,O=C(Nc1ccccc1)C(=O)C(C(=O)c1ccccc1)C(c1ccccc1)c1ccccc1 (stereo not drawn),58.3%
16,N#CN1C2CCC1CC(=O)C2,57.3%
17,COc1ccccc1C(=O)OCC1CCCN2CCCCC12 (stereo not drawn),90.8% (active)
18,CCNc1nnc(CSc2nc(-c3ccccc3)c(-c3ccccc3)[nH]2)s1,85.2% (active)
19,O=C1c2ccccc2-c2n[nH]c3cccc1c23,65.6%
